This note sets out measurements from the supplement of paper PMC6992640.

Structures are written as SMILES.

This test concerns UCD52 (cells of a triple-negative basal-like breast cancer xenograft). As to the kind of experiment: cell viability of combination (% of vehicle); higher = less cytotoxic. Particulars: 1 µM; 72 h; partner dose: 10 nM. On the procedure: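 PDX cells were treated for 72 h with each drug at 1 µM plus afatinib (10 nM; 1 µM for WHIM30). Luciferase viability is expressed as percent of vehicle.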
`CCCCCCCCCCCCCCCCOP(=O)([O-])OCC[N+](C)(C)C` [Miltefosine] + CN(C)C/C=C/C(=O)Nc1cc2c(Nc3ccc(F)c(Cl)c3)ncnc2cc1O[C@H]1CCOC1 [Afatinib]: the “cell viability of combination” value is 69.5. In the case of `CNC(=O)c1cc(Oc2ccc(NC(=O)Nc3ccc(Cl)c(C(F)(F)F)c3)c(F)c2)ccn1.Cl` [Regorafenib hydrochloride] + CN(C)C/C=C/C(=O)Nc1cc2c(Nc3ccc(F)c(Cl)c3)ncnc2cc1O[C@H]1CCOC1 [Afatinib], the “cell viability of combination” value was 53.3. Take `CCN(CC)CCNC(=O)c1c(C)[nH]c(C=C2C(=O)Nc3ccc(F)cc32)c1C.O=C(O)CC(O)C(=O)O` [Sunitinib malate] + CN(C)C/C=C/C(=O)Nc1cc2c(Nc3ccc(F)c(Cl)c3)ncnc2cc1O[C@H]1CCOC1 [Afatinib]: the “cell viability of combination” value came to 43.6.

On to `CC(C)C(=O)OCC(=O)[C@@]12O[C@H](C3CCCCC3)O[C@@H]1C[C@H]1[C@@H]3CCC4=CC(=O)C=C[C@]4(C)[C@H]3[C@@H](O)C[C@@]12C` [Ciclesonide] + CN(C)C/C=C/C(=O)Nc1cc2c(Nc3ccc(F)c(Cl)c3)ncnc2cc1O[C@H]1CCOC1 [Afatinib], for which the “cell viability of combination” value is 99.5.

Consider `CC1=CC(=O)c2ccccc2C1=O` [Menadione] + CN(C)C/C=C/C(=O)Nc1cc2c(Nc3ccc(F)c(Cl)c3)ncnc2cc1O[C@H]1CCOC1 [Afatinib], for which the “cell viability of combination” value worked out at 74.6.

As for `CC(C)(C)c1ccc(C(O)CCCN2CCC(C(O)(c3ccccc3)c3ccccc3)CC2)cc1` (stereo not given) [Terfenadine] + CN(C)C/C=C/C(=O)Nc1cc2c(Nc3ccc(F)c(Cl)c3)ncnc2cc1O[C@H]1CCOC1 [Afatinib], the “cell viability of combination” value is 59.1.

On to `CC(C)Nc1cc(-c2c[nH]c(C(=O)NC(CO)c3cccc(Cl)c3)c2)c(Cl)cn1` (stereo not given) + CN(C)C/C=C/C(=O)Nc1cc2c(Nc3ccc(F)c(Cl)c3)ncnc2cc1O[C@H]1CCOC1 [Afatinib], for which the “cell viability of combination” value came out at 50.5. Consider `Clc1ccc(C(Cn2ccnc2)OCc2ccsc2Cl)c(Cl)c1` (stereo not given) [Tioconazole] + CN(C)C/C=C/C(=O)Nc1cc2c(Nc3ccc(F)c(Cl)c3)ncnc2cc1O[C@H]1CCOC1 [Afatinib], for which the “cell viability of combination” value turned out to be 81.8. Take `Cc1cccc(CN2CCN(C(c3ccccc3)c3ccc(Cl)cc3)CC2)c1.Cl.Cl` (stereo not given) [Meclizine 2HCl] + CN(C)C/C=C/C(=O)Nc1cc2c(Nc3ccc(F)c(Cl)c3)ncnc2cc1O[C@H]1CCOC1 [Afatinib]: the “cell viability of combination” value was found to be 68.6. Regarding `COc1ccccc1OCCNCC(O)COc1cccc2[nH]c3ccccc3c12` (stereo not given) [Carvedilol] + CN(C)C/C=C/C(=O)Nc1cc2c(Nc3ccc(F)c(Cl)c3)ncnc2cc1O[C@H]1CCOC1 [Afatinib], the “cell viability of combination” value was 59.2. As for `CCc1c(Cl)c(O)c(Cl)c(O)c1C(=O)OC1C(C)OC(OCC2=CC=CCC(O)C(C)=CC(CC)C(OC3OC(C)(C)C(OC(=O)C(C)C)C(O)C3O)C(C)=CC(C)=CCC(C(C)O)OC2=O)C(OC)C1O` (stereo not given) [Fidaxomicin] + CN(C)C/C=C/C(=O)Nc1cc2c(Nc3ccc(F)c(Cl)c3)ncnc2cc1O[C@H]1CCOC1 [Afatinib], the figure is 81.9. Consider `CNC(=O)c1cc(Oc2ccc(NC(=O)Nc3ccc(Cl)c(C(F)(F)F)c3)cc2)ccn1` [Sorafenib] + CN(C)C/C=C/C(=O)Nc1cc2c(Nc3ccc(F)c(Cl)c3)ncnc2cc1O[C@H]1CCOC1 [Afatinib], for which the “cell viability of combination” value was 52.2.

`Clc1ccc(COC(Cn2ccnc2)c2ccc(Cl)cc2Cl)c(Cl)c1.O=[N+]([O-])O` (stereo not given) [Miconazole Nitrate] + CN(C)C/C=C/C(=O)Nc1cc2c(Nc3ccc(F)c(Cl)c3)ncnc2cc1O[C@H]1CCOC1 [Afatinib]: the “cell viability of combination” value worked out at 76.3. Turning to `Cc1cn(-c2cc(NC(=O)c3ccc(C)c(Nc4nccc(-c5cccnc5)n4)c3)cc(C(F)(F)F)c2)cn1` [Nilotinib(AMN-107)] + CN(C)C/C=C/C(=O)Nc1cc2c(Nc3ccc(F)c(Cl)c3)ncnc2cc1O[C@H]1CCOC1 [Afatinib], the “cell viability of combination” value was determined as 56.1.

For the compound `CC[C@@]1(O)C(=O)OCc2c1cc1n(c2=O)Cc2cc3c(CN(C)C)c(O)ccc3nc2-1` [Topotecan] + CN(C)C/C=C/C(=O)Nc1cc2c(Nc3ccc(F)c(Cl)c3)ncnc2cc1O[C@H]1CCOC1 [Afatinib], the “cell viability of combination” value was found to be 76.4. On to `C=CC(=O)Nc1cc(Nc2nccc(-c3cn(C)c4ccccc34)n2)c(OC)cc1N(C)CCN(C)C` + CN(C)C/C=C/C(=O)Nc1cc2c(Nc3ccc(F)c(Cl)c3)ncnc2cc1O[C@H]1CCOC1 [Afatinib], for which the “cell viability of combination” value was 50.2.

On to `CNC(=O)c1cc(Oc2ccc(NC(=O)Nc3ccc(Cl)c(C(F)(F)F)c3)c(F)c2)ccn1` [Regorafenib] + CN(C)C/C=C/C(=O)Nc1cc2c(Nc3ccc(F)c(Cl)c3)ncnc2cc1O[C@H]1CCOC1 [Afatinib], for which the “cell viability of combination” value turned out to be 55.9. In the case of `COC(=O)NC(C(=O)N1CCCC1c1ncc(-c2ccc(-c3ccc(-c4cnc(C5CCCN5C(=O)C(NC(=O)OC)C(C)C)[nH]4)cc3)cc2)[nH]1)C(C)C` (stereo not given) + CN(C)C/C=C/C(=O)Nc1cc2c(Nc3ccc(F)c(Cl)c3)ncnc2cc1O[C@H]1CCOC1 [Afatinib], the “cell viability of combination” value was 59.1.

For `CC(C)C[C@H](NC(=O)[C@H](Cc1ccccc1)NC(=O)c1cnccn1)B(O)O` [Bortezomib] + CN(C)C/C=C/C(=O)Nc1cc2c(Nc3ccc(F)c(Cl)c3)ncnc2cc1O[C@H]1CCOC1 [Afatinib], the “cell viability of combination” value was determined as 15.1. As for `CN(C)c1ccc(O)c2c1CC1CC3C(N(C)C)C(=O)C(C(N)=O)=C(O)C3(O)C(=O)C1=C2O.Cl` (stereo not given) [Minocycline HCl] + CN(C)C/C=C/C(=O)Nc1cc2c(Nc3ccc(F)c(Cl)c3)ncnc2cc1O[C@H]1CCOC1 [Afatinib], the figure is 75.9; as for `C=C(c1ccc(C(=O)O)cc1)c1cc2c(cc1C)C(C)(C)CCC2(C)C` [Bexarotene] + CN(C)C/C=C/C(=O)Nc1cc2c(Nc3ccc(F)c(Cl)c3)ncnc2cc1O[C@H]1CCOC1 [Afatinib], 82.4; as for `COc1ncc(-c2ccc3nccc(-c4ccnnc4)c3c2)cc1NS(=O)(=O)c1ccc(F)cc1F` + CN(C)C/C=C/C(=O)Nc1cc2c(Nc3ccc(F)c(Cl)c3)ncnc2cc1O[C@H]1CCOC1 [Afatinib], 15.8. In the case of `CCCCCCCCOc1ccccc1C(=O)Nc1ccc(C(=O)OCC[N+](C)(CC)CC)cc1.[Br-]` [Otilonium Bromide] + CN(C)C/C=C/C(=O)Nc1cc2c(Nc3ccc(F)c(Cl)c3)ncnc2cc1O[C@H]1CCOC1 [Afatinib], the “cell viability of combination” value turned out to be 78.6.

Regarding `C=CC(=O)N1CCC(Oc2cc3c(Nc4ccc(Cl)c(Cl)c4F)ncnc3cc2OC)CC1` [Poziotinib] + CN(C)C/C=C/C(=O)Nc1cc2c(Nc3ccc(F)c(Cl)c3)ncnc2cc1O[C@H]1CCOC1 [Afatinib], the “cell viability of combination” value was 27.6. Consider `COc1cccc2c1C(=O)c1c(O)c3c(c(O)c1C2=O)CC(O)(C(=O)CO)CC3OC1CC(N)C(O)C(C)O1.Cl` (stereo not given) [Epirubicin HCl] + CN(C)C/C=C/C(=O)Nc1cc2c(Nc3ccc(F)c(Cl)c3)ncnc2cc1O[C@H]1CCOC1 [Afatinib], for which the “cell viability of combination” value came to 28. With `CN1CCN(CCOc2cc(OC3CCOCC3)c3c(Nc4c(Cl)ccc5c4OCO5)ncnc3c2)CC1` [Saracatinib (AZD0530)] + CN(C)C/C=C/C(=O)Nc1cc2c(Nc3ccc(F)c(Cl)c3)ncnc2cc1O[C@H]1CCOC1 [Afatinib], the “cell viability of combination” value is 37.9. As to `Clc1ccc(C(Cn2ccnc2)OCc2c(Cl)cccc2Cl)c(Cl)c1.O=[N+]([O-])O` (stereo not given) [Isoconazole nitrate] + CN(C)C/C=C/C(=O)Nc1cc2c(Nc3ccc(F)c(Cl)c3)ncnc2cc1O[C@H]1CCOC1 [Afatinib], the “cell viability of combination” value turned out to be 78.3. In the case of `CN1CCC(COc2cnc(-c3cccc(Cn4nc(-c5cccc(C#N)c5)ccc4=O)c3)nc2)CC1` + CN(C)C/C=C/C(=O)Nc1cc2c(Nc3ccc(F)c(Cl)c3)ncnc2cc1O[C@H]1CCOC1 [Afatinib] it was 60.5. In the case of `COC(=O)C12CCC(C)(C)CC1C1C(=O)C=C3C4(C)C=C(C#N)C(=O)C(C)(C)C4CCC3(C)C1(C)CC2` (stereo not given) [Bardoxolone methyl] + CN(C)C/C=C/C(=O)Nc1cc2c(Nc3ccc(F)c(Cl)c3)ncnc2cc1O[C@H]1CCOC1 [Afatinib] it was 47.9; in that of `O=C(NC1CCN(CCCCC2(C(=O)NCC(F)(F)F)c3ccccc3-c3ccccc32)CC1)c1ccccc1-c1ccc(C(F)(F)F)cc1` [Lomitapide] + CN(C)C/C=C/C(=O)Nc1cc2c(Nc3ccc(F)c(Cl)c3)ncnc2cc1O[C@H]1CCOC1 [Afatinib], 43.9; in that of `CC(Oc1cc(-c2cnn(C3CCNCC3)c2)cnc1N)c1c(Cl)ccc(F)c1Cl` [(R)-Crizotinib] + CN(C)C/C=C/C(=O)Nc1cc2c(Nc3ccc(F)c(Cl)c3)ncnc2cc1O[C@H]1CCOC1 [Afatinib], 48.3.

In the case of `Cc1c(-c2ccc(O)cc2)n(Cc2ccc(OCCN3CCCCCC3)cc2)c2ccc(O)cc12.Cl` [Bazedoxifene HCl] + CN(C)C/C=C/C(=O)Nc1cc2c(Nc3ccc(F)c(Cl)c3)ncnc2cc1O[C@H]1CCOC1 [Afatinib], the “cell viability of combination” value is 69.7.

In the case of `CCCCc1oc2ccc(NS(C)(=O)=O)cc2c1C(=O)c1ccc(OCCCN(CCCC)CCCC)cc1.Cl` [Dronedarone HCl] + CN(C)C/C=C/C(=O)Nc1cc2c(Nc3ccc(F)c(Cl)c3)ncnc2cc1O[C@H]1CCOC1 [Afatinib], the “cell viability of combination” value came out at 63.6.

Regarding `CC1(C)Cc2c(-c3ccccc3)c(-c3ccc(Cl)cc3)c(CC(=O)O)n2C1` [Licofelone] + CN(C)C/C=C/C(=O)Nc1cc2c(Nc3ccc(F)c(Cl)c3)ncnc2cc1O[C@H]1CCOC1 [Afatinib], the “cell viability of combination” value is 72.7. As for `O=C(C=Cn1cnc(-c2cc(C(F)(F)F)cc(C(F)(F)F)c2)n1)NNc1cnccn1` + CN(C)C/C=C/C(=O)Nc1cc2c(Nc3ccc(F)c(Cl)c3)ncnc2cc1O[C@H]1CCOC1 [Afatinib], the “cell viability of combination” value amounted to 52.2.

As for `CC(C)CC(NC(=O)CNC(=O)c1cc(Cl)ccc1Cl)B(O)O` (stereo not given) + CN(C)C/C=C/C(=O)Nc1cc2c(Nc3ccc(F)c(Cl)c3)ncnc2cc1O[C@H]1CCOC1 [Afatinib], the “cell viability of combination” value came to 18.1.

Turning to `CC(C)CC(NC(=O)C(CCc1ccccc1)NC(=O)CN1CCOCC1)C(=O)NC(Cc1ccccc1)C(=O)NC(CC(C)C)C(=O)C1(C)CO1` (stereo not given) [Carfilzomib (PR-171)] + CN(C)C/C=C/C(=O)Nc1cc2c(Nc3ccc(F)c(Cl)c3)ncnc2cc1O[C@H]1CCOC1 [Afatinib], the “cell viability of combination” value is 13.1. Turning to `CNC(=O)c1cc(Oc2ccc(NC(=O)Nc3ccc(Cl)c(C(F)(F)F)c3)cc2)ccn1.Cc1ccc(S(=O)(=O)O)cc1` [Sorafenib Tosylate] + CN(C)C/C=C/C(=O)Nc1cc2c(Nc3ccc(F)c(Cl)c3)ncnc2cc1O[C@H]1CCOC1 [Afatinib], the “cell viability of combination” value was determined as 42.3. `Oc1c(Cl)cc(Cl)c2cccnc12` [Chloroxine] + CN(C)C/C=C/C(=O)Nc1cc2c(Nc3ccc(F)c(Cl)c3)ncnc2cc1O[C@H]1CCOC1 [Afatinib]: the “cell viability of combination” value worked out at 75.4. Regarding `CCCCCCCCCCCC1=C(O)C(=O)C=C(O)C1=O` [Embelin] + CN(C)C/C=C/C(=O)Nc1cc2c(Nc3ccc(F)c(Cl)c3)ncnc2cc1O[C@H]1CCOC1 [Afatinib], the “cell viability of combination” value came out at 67.8.
